Results on 39 molecules are retold here after PubChem BioAssay (NCI).

This is part of a sample that, as a whole, favours compounds with a hit. Of some 83,000 tested, about 20% had one in any assay.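 Compound tested at a single concentration for 48 hours in 96-well plates; a percent growth value below 10 was scored as active.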 A number with no mark means an inactive call. Active and inactive are the calls of the source.

For one assay, the system named is BT-549 breast. Briefly: NCI-60 one-dose screen, 48 h (100 = growth as untreated, 0 = no growth, -100 = all killed). The conditions noted are these: 10 µM unless noted.
Turning to `Cc1ccc2nc(Cl)cc(=O)n2c1`, the growth was 102%.
On the same count and under the same terms, next, `CC(C)OC(=O)N1CCOCC1`: 101%.
For the molecule `CN(C)c1ncnc2c1ccn2C1OC(CO)C(O)C1O` (configuration not stated), the growth is 57.3%.
Still for that read-out and setting: to `CC[N+](CC)=c1cc2oc3cc(N(C)C)ccc3nc-2cc1C` belongs 60.2%.
On the same count and under the same terms, next, `O=S(=O)(CC(O)(c1ccccc1)c1ccccc1)CC(O)(c1ccccc1)c1ccccc1`: 102%; `COc1cc(/C=C/C(=O)N2CCN(C(=O)/C=C/c3cc(OC)c(OC)c(OC)c3)CC2)cc(OC)c1OC`: 88.1%.
On to `CN(C)c1nc2c(N)ncnc2n1C1OC(CO)C(O)C1O` (configuration not stated), for which the growth was 99.9%.
The same measure, in the same setting: to `CN(C)CCCC(C#N)c1ccccc1` (configuration not stated) belongs 111%; to `COc1cc(C2CC(c3ccc4c(c3)OCO4)=NN2C=O)cc(OC)c1OC` (configuration not stated), 40.3%.
Consider `Cn1c(=O)c2[nH]c(C3CC=CCC3)nc2n(C)c1=O` (configuration not stated), for which the growth was 108%.
Regarding `NC(=S)N/N=C1\CCCC(C(F)(F)F)C1` (configuration not stated), the growth is 96.3%.
The same measure, in the same setting: to `O=c1cc(Cc2ccc([N+](=O)[O-])cc2)[nH]c(=O)[nH]1` belongs 98.3%; to `COc1ccc(C2=CC(c3cc(OC)c(OC)c(OC)c3)NC(=O)N2)cc1OC` (configuration not stated), 8.72% (active); to `O=[N+]([O-])c1cc(S(=O)(=O)Oc2ccccc2)ccc1Cl`, 30.2%.
In the case of `CCC1=CCC[C@@]2(C)CCC[C@@]3(C)CCCC(C)(C)[C@]1([O-])[O+]32`, the growth was 101%.
On the same count and under the same terms, to `CCOC(=O)CC(=O)OC` belongs 101%.
The same measure, in the same setting: to `O=c1[nH]c(-c2ccccc2)nc(CN2CCCCC2)c1O` belongs 109%; to `CC(NNC(C)c1ccccc1)c1ccccc1` (configuration not stated), 113%; to `N#C/C(=C1C=C/C(=N/O)C(Cl)=C/1)c1ccc(Cl)cc1`, 87.2%.
The same measure, in the same setting: to `CC(C)CC1NC(C)(C)CO1` (configuration not stated) belongs 116%.
Take `O=C1Nc2ccc3c(c2/C1=C\c1cc2c(cc1Br)OCO2)OCO3`: the growth is 27.8%.

For the next assay, the system named is MDA-MB-435 melanoma. The description is as above. The conditions noted are these: 10 µM unless noted.
For `COc1ccc(NC(=O)CSc2nc(-c3ccc(OC)c(OC)c3)cc(-c3cc(OC)c(OC)c(OC)c3)n2)cc1`, the growth was 112%.
Consider `CCCOC(=O)n1cccc1`, for which the growth was 110%.
Same read-out and setting: next, `COc1cc(Cn2cc3c(c2)-c2oncc2CC3)cc(OC)c1OC`: -29.9% (active).
Same read-out and setting: next, `O=C(O)Cc1cccc(=O)c(O)c1C(=O)O`: 109%; `NNc1cccc(/C=C/c2ccccc2)cc1=O`: 73.2%.
Same read-out and setting: to `S=C1CC(=S)NC(=S)N1` belongs 112%.
Turning to `COc1cc(C2CC(c3ccc4c(c3)OCO4)=NN2C(C)=O)cc(OC)c1OC` (configuration not stated), the growth is -49% (active).
Turning to `Nc1nc(=O)c2ccccc2s1`, the growth is 102%.
`CCOC(=O)C1CCNC(=O)C1=O` (configuration not stated): the growth is 113%.
On the same count and under the same terms, next, `CCCCCCCCCCCCCCCCNC(=O)OC(C)C`: 68.5%; `Nc1nc(-c2ccccc2)c(CCCOc2ccc(NC(=O)CBr)cc2)c(=O)[nH]1`: 94.6%.
The same measure, in the same setting: to `Cc1ccc2nc(Cl)cc(=O)n2c1` belongs 106%.
The same measure, in the same setting: to `CC(C)OC(=O)N1CCOCC1` belongs 117%; to `CN(C)c1ncnc2c1ccn2C1OC(CO)C(O)C1O` (configuration not stated), 62.3%.
As for `CC[N+](CC)=c1cc2oc3cc(N(C)C)ccc3nc-2cc1C`, the growth was 50.8%.
Same read-out and setting: to `O=S(=O)(CC(O)(c1ccccc1)c1ccccc1)CC(O)(c1ccccc1)c1ccccc1` belongs 89.9%; to `COc1cc(/C=C/C(=O)N2CCN(C(=O)/C=C/c3cc(OC)c(OC)c(OC)c3)CC2)cc(OC)c1OC`, 115%; to `CN(C)c1nc2c(N)ncnc2n1C1OC(CO)C(O)C1O` (configuration not stated), 112%.
Same read-out and setting: next, `CN(C)CCCC(C#N)c1ccccc1` (configuration not stated): 115%; `COc1cc(C2CC(c3ccc4c(c3)OCO4)=NN2C=O)cc(OC)c1OC` (configuration not stated): -25.9% (active); `Cn1c(=O)c2[nH]c(C3CC=CCC3)nc2n(C)c1=O` (configuration not stated): 106%.
On the same count and under the same terms, to `NC(=S)N/N=C1\CCCC(C(F)(F)F)C1` (configuration not stated) belongs 105%; to `O=c1cc(Cc2ccc([N+](=O)[O-])cc2)[nH]c(=O)[nH]1`, 107%; to `COc1ccc(C2=CC(c3cc(OC)c(OC)c(OC)c3)NC(=O)N2)cc1OC` (configuration not stated), 7.31% (active).
As to `O=[N+]([O-])c1cc(S(=O)(=O)Oc2ccccc2)ccc1Cl`, the growth was 19.1%.
On the same count and under the same terms, to `CCC1=CCC[C@@]2(C)CCC[C@@]3(C)CCCC(C)(C)[C@]1([O-])[O+]32` belongs 103%.
Same read-out and setting: to `CCOC(=O)CC(=O)OC` belongs 110%; to `O=c1[nH]c(-c2ccccc2)nc(CN2CCCCC2)c1O`, 110%; to `CC(NNC(C)c1ccccc1)c1ccccc1` (configuration not stated), 112%.
For `N#C/C(=C1C=C/C(=N/O)C(Cl)=C/1)c1ccc(Cl)cc1`, the growth was 29.5%.
Consider `CC(C)CC1NC(C)(C)CO1` (configuration not stated), for which the growth was 113%.
The same measure, in the same setting: next, `O=C1Nc2ccc3c(c2/C1=C\c1cc2c(cc1Br)OCO2)OCO3`: -38.7% (active).

The test system of a further assay is SW-620 colon. The description is as above. The following applies: 10 µM unless noted.
On to `CC12CCCC(CC(=O)c3[nH]c4ccccc4c31)C2` (configuration not stated), for which the growth is 22.2%.
`CC(C)(C)N1CCC1C(N)=O` (configuration not stated): the growth was 97.7%.
Same read-out and setting: next, `C=C1CCC2C(C)(CO)C(O)CCC2(C)C1C/C=C1/C(=O)OCC1Oc1ccccc1C` (configuration not stated): 17.9%; `COc1ccc(NC(=O)CSc2nc(-c3ccc(OC)c(OC)c3)cc(-c3cc(OC)c(OC)c(OC)c3)n2)cc1`: 105%; `CCCOC(=O)n1cccc1`: 102%.
Same read-out and setting: to `COc1cc(Cn2cc3c(c2)-c2oncc2CC3)cc(OC)c1OC` belongs 27.1%; to `O=C(O)Cc1cccc(=O)c(O)c1C(=O)O`, 106%; to `NNc1cccc(/C=C/c2ccccc2)cc1=O`, 54.7%.
The same measure, in the same setting: to `S=C1CC(=S)NC(=S)N1` belongs 98.2%.
On to `COc1cc(C2CC(c3ccc4c(c3)OCO4)=NN2C(C)=O)cc(OC)c1OC` (configuration not stated), for which the growth was 26.6%.
Same read-out and setting: next, `Nc1nc(=O)c2ccccc2s1`: 116%.
Still for that read-out and setting: next, `Oc1ccc2cc(Br)ccc2c1-c1c(O)ccc2cc(Br)ccc12`: 48.3%.
On the same count and under the same terms, to `CCOC(=O)C1CCNC(=O)C1=O` (configuration not stated) belongs 108%; to `CCCCCCCCCCCCCCCCNC(=O)OC(C)C`, 18.9%.
`Nc1nc(-c2ccccc2)c(CCCOc2ccc(NC(=O)CBr)cc2)c(=O)[nH]1`: the growth is 108%.
Same read-out and setting: to `Cc1ccc2nc(Cl)cc(=O)n2c1` belongs 108%; to `CC(C)OC(=O)N1CCOCC1`, 95.4%.
On the same count and under the same terms, next, `CN(C)c1ncnc2c1ccn2C1OC(CO)C(O)C1O` (configuration not stated): 36.3%; `CC[N+](CC)=c1cc2oc3cc(N(C)C)ccc3nc-2cc1C`: 15.9%.
On to `O=S(=O)(CC(O)(c1ccccc1)c1ccccc1)CC(O)(c1ccccc1)c1ccccc1`, for which the growth is 89.6%.
On the same count and under the same terms, to `O=[N+]([O-])c1ccc(/C=C/C2(CCl)OCCO2)cc1` belongs 86.5%; to `COc1cc(/C=C/C(=O)N2CCN(C(=O)/C=C/c3cc(OC)c(OC)c(OC)c3)CC2)cc(OC)c1OC`, 105%.
Still for that read-out and setting: to `CN(C)c1nc2c(N)ncnc2n1C1OC(CO)C(O)C1O` (configuration not stated) belongs 109%; to `CN(C)CCCC(C#N)c1ccccc1` (configuration not stated), 106%.
Still for that read-out and setting: next, `COc1cc(C2CC(c3ccc4c(c3)OCO4)=NN2C=O)cc(OC)c1OC` (configuration not stated): 27%.
For the molecule `O=C(NNC(=O)N1c2ccccc2C=Cc2ccccc21)c1ccc2ccccc2c1`, the growth was 101%.
On the same count and under the same terms, next, `Cn1c(=O)c2[nH]c(C3CC=CCC3)nc2n(C)c1=O` (configuration not stated): 101%; `NC(=S)N/N=C1\CCCC(C(F)(F)F)C1` (configuration not stated): 98.5%.
The same measure, in the same setting: to `O=c1cc(Cc2ccc([N+](=O)[O-])cc2)[nH]c(=O)[nH]1` belongs 103%; to `COc1ccc(C2=CC(c3cc(OC)c(OC)c(OC)c3)NC(=O)N2)cc1OC` (configuration not stated), 17.3%.
Same read-out and setting: next, `O=[N+]([O-])c1cc(S(=O)(=O)Oc2ccccc2)ccc1Cl`: 23.5%; `CCN(CC)CCC(CNc1ccnc2cc(Cl)ccc12)c1ccc(Cl)cc1` (configuration not stated): -67.8% (active); `CCC1=CCC[C@@]2(C)CCC[C@@]3(C)CCCC(C)(C)[C@]1([O-])[O+]32`: 101%.
In the case of `CCOC(=O)CC(=O)OC`, the growth is 98.8%.
The same measure, in the same setting: to `O=c1[nH]c(-c2ccccc2)nc(CN2CCCCC2)c1O` belongs 104%; to `CC(NNC(C)c1ccccc1)c1ccccc1` (configuration not stated), 96.1%.
The same measure, in the same setting: next, `N#C/C(=C1C=C/C(=N/O)C(Cl)=C/1)c1ccc(Cl)cc1`: 59.2%; `CC(C)CC1NC(C)(C)CO1` (configuration not stated): 106%.
On the same count and under the same terms, to `O=C1Nc2ccc3c(c2/C1=C\c1cc2c(cc1Br)OCO2)OCO3` belongs 7.57% (active).
